Sampled rows, rich in hits. Any-hit rate of the full collection: about 4.7%.
D1 ag – agonists of human D1 dopamine receptor; P21728; HEK293 T-REx D1 cells, calcium flux, agonist mode; activation, % at 2 µM; 1% of 360,000 active; AID 504660
Target sequence (P21728 whole entry, looked up): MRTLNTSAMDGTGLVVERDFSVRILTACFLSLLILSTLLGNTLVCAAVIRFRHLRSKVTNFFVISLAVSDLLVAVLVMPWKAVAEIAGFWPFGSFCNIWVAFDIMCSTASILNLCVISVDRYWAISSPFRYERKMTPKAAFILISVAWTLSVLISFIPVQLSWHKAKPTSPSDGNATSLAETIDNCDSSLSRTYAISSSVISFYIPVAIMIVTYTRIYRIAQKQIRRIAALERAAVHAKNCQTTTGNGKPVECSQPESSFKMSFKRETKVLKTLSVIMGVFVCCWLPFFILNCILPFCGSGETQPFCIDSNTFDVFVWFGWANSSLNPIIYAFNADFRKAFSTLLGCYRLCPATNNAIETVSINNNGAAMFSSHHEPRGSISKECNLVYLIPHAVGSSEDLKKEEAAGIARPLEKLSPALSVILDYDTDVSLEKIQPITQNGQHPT
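Inducible HEK293 T-REx D1 cells, force-coupled to calcium signalling, were plated at 4000 cells/well with tetracycline and held overnight at 30 C. After no-wash calcium dye loading, compound-evoked calcium rise over 180 s flagged agonists.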
TRHR enhancer – TRH receptor (human) allosteric enhancement; P34981; TRHR cells, fluo-8 calcium fluorescence, EC20 TRH enhancement; enhancement, % at 2 µM; 0.66% of 360,000 active; AID 493056; in the data active = enhancement above about 30%
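TRHR-expressing cells loaded with fluo-8 calcium dye were read kinetically (ex 480/em 530) during compound addition, then stimulated with an EC20 of TRH (10 nM final). Enhancement of the Gq-mediated intracellular calcium response was scored.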
TRHR ag – activates the human TRH receptor; P34981; TRHR cells, calcium flux fluo-8, FDSS agonist mode; activation, % at 2 µM; 0.18% of 360,000 active
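In this calcium-flux screen, cells bearing human TRHR are dye-loaded with fluo-8, baselined for 10 cycles, then exposed to library compounds; positive kinetic calcium responses during the agonist phase mark hits, with TRH as control.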
D1 antagonist – blocks dopamine activation of the human D1 receptor; activity change, negative = inhibition, % at 10 µM; AID 504652; 3.2% of 360,000 active; HEK293 TREx D1 cells, calcium flux, dopamine EC80; hits give low values; in the data active = activity change below about -30%
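Using tetracycline-induced force-coupled D1 Hek293 cells and a calcium dye, signals were followed for 180 s after compound, then for 180 s after EC80 dopamine, to detect inhibitors.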
D1 PAM – potentiators of human D1 dopamine receptor; potentiation, % at 10 µM; 0.036% of 360,000 active; AID 504651; P21728; HEK293 TREx D1 cells, calcium flux, dopamine EC20 potentiation; in the data active = potentiation above about 30%
Numbers stand for hits. Cut-off read from the data, not from the text of the source, unless noted: active = activation above about 30%; inactive = the rest.

How did CCCN1Cc2cccc(C(=O)Nc3ccccc3F)c2C1=O do in these assays?
D1 ag: inactive; TRHR enhancer: inactive; TRHR ag: inactive; D1 antagonist: inactive; D1 PAM: inactive

How did CC(C)C(=O)Nc1c(C(=O)N2CCN(c3ccccc3F)CC2)oc2ccccc12 do in these assays?
D1 ag: inactive; TRHR enhancer: inactive; TRHR ag: inactive; D1 antagonist: inactive; D1 PAM: inactive

How did CCOc1ccccc1NC(=O)Nc1cc2c(cc1N1CCCCC1)n(CC)c(=O)n2CC do in these assays?
D1 ag: inactive; TRHR enhancer: inactive; TRHR ag: inactive; D1 antagonist: inactive; D1 PAM: inactive

Results for Cc1ccccc1-c1cc(C(=O)N2CCCC2)c2ccccc2n1 ?
D1 ag: inactive; TRHR enhancer: 31; TRHR ag: inactive; D1 antagonist: inactive; D1 PAM: inactive

What do the screens show for `COC(=O)c1ccc([C@H]2Nc3ccc(S(=O)(=O)Nc4cccc(C)c4)cc3[C@H]3C=CC[C@H]32)cc1`?
D1 ag: inactive; TRHR enhancer: inactive; TRHR ag: inactive; D1 antagonist: -85; D1 PAM: inactive

What do the screens show for `Clc1ccc(-c2csc(=Nc3cccnc3)n2CCCn2ccnc2)cc1Cl`?
D1 ag: inactive; TRHR enhancer: inactive; TRHR ag: inactive; D1 antagonist: inactive; D1 PAM: inactive

How did COc1ccc(-c2nnnn2C)cc1S(=O)(=O)NCc1ccccc1 do in these assays?
D1 ag: inactive; TRHR enhancer: inactive; TRHR ag: inactive; D1 antagonist: -55.3; D1 PAM: inactive

How did CC(=O)Nc1ccc(S(=O)(=O)NC2=NCN(C(C)C)CN2)cc1 do in these assays?
D1 ag: inactive; TRHR enhancer: inactive; TRHR ag: inactive; D1 antagonist: inactive; D1 PAM: inactive

Results for Cc1ccc(-n2c(C)c(C)c3c(NCCN(C)C)ncnc32)cc1 ?
D1 ag: inactive; TRHR enhancer: inactive; TRHR ag: inactive; D1 antagonist: -38; D1 PAM: inactive

What do the screens show for `N#CN1CCC(N[S+](=O)([O-])c2cccc(F)c2)CC1`?
D1 ag: inactive; TRHR enhancer: inactive; TRHR ag: inactive; D1 antagonist: inactive; D1 PAM: inactive

What do the screens show for `Cc1ccc(NC(=O)Cn2nnc(C(=O)NCCc3ccccc3)c2N)cc1`?
D1 ag: inactive; TRHR enhancer: inactive; TRHR ag: inactive; D1 antagonist: inactive; D1 PAM: inactive

How did CCOc1ccc(C(=O)CC(NCc2cccs2)C(=O)O)cc1 (stereo not drawn) do in these assays?
D1 ag: inactive; TRHR enhancer: inactive; TRHR ag: inactive; D1 antagonist: -30; D1 PAM: inactive

How did Cc1ccc2c(c1)C(Cc1ccccc1F)C(=O)N2 (stereo not drawn) do in these assays?
D1 ag: inactive; TRHR enhancer: inactive; TRHR ag: inactive; D1 antagonist: -46; D1 PAM: inactive

What do the screens show for `O=C(NCC1CCOCC1)c1ccc2nc(Cc3cccc(Cl)c3)oc2c1`?
D1 ag: inactive; TRHR enhancer: inactive; TRHR ag: inactive; D1 antagonist: -53.2; D1 PAM: inactive

Results for Cc1ccccc1NC(=O)CN1C(=O)COc2ccc(Cl)cc21 ?
D1 ag: inactive; TRHR enhancer: inactive; TRHR ag: inactive; D1 antagonist: -91.5; D1 PAM: inactive

How did COc1cc(-c2nnc(SCC3(c4ccccc4)OCCO3)o2)cc(OC)c1OC do in these assays?
D1 ag: inactive; TRHR enhancer: inactive; TRHR ag: inactive; D1 antagonist: inactive; D1 PAM: inactive

What do the screens show for `Fc1ccccc1CSc1nnnn1-c1ccc2c(c1)OCO2`?
D1 ag: inactive; TRHR enhancer: inactive; TRHR ag: inactive; D1 antagonist: -35; D1 PAM: inactive

How did COCCNC(=S)N1CCN(c2nc(-c3ccc(F)cc3)cs2)CC1 do in these assays?
D1 ag: inactive; TRHR enhancer: inactive; TRHR ag: inactive; D1 antagonist: -34.2; D1 PAM: inactive

What do the screens show for `O=C(CSc1nc2ccccc2c(=O)n1NC(=O)Cc1ccccc1)NCc1ccccc1`?
D1 ag: inactive; TRHR enhancer: inactive; TRHR ag: inactive; D1 antagonist: -32; D1 PAM: inactive

What do the screens show for `CC(C)(C)c1ccc(C(=O)CCCSC2=C(C#N)C(c3ccco3)C3=C(CCCC3=O)N2)cc1` (stereo not drawn)?
D1 ag: inactive; TRHR enhancer: inactive; TRHR ag: inactive; D1 antagonist: inactive; D1 PAM: inactive

What do the screens show for `CCCC(=O)Nc1ccc(Cl)c(NC(=S)NC(=O)C(C)C)c1`?
D1 ag: inactive; TRHR enhancer: inactive; TRHR ag: inactive; D1 antagonist: -37; D1 PAM: inactive

How did CN1C(=O)/C(=C/c2ccc(-c3ccccc3[N+](=O)[O-])o2)SC1=Nc1ccc(Cl)c(C(=O)O)c1 do in these assays?
D1 ag: inactive; TRHR enhancer: inactive; TRHR ag: inactive; D1 antagonist: inactive; D1 PAM: inactive

What do the screens show for `C#CCOCCOCCOCCNc1nc(N2CCOCC2)nc(N2CCN(C(=O)CCCCCCCCCCNC(=O)[C@@H](CCC(=O)O)n3cc(CCCCCN)nn3)CC2)n1`?
D1 ag: inactive; TRHR enhancer: inactive; TRHR ag: inactive; D1 antagonist: inactive; D1 PAM: inactive

What do the screens show for `O=C(CCC(=O)c1ccc(Cl)s1)Nc1ncccc1O`?
D1 ag: inactive; TRHR enhancer: inactive; TRHR ag: inactive; D1 antagonist: inactive

What do the screens show for `N#Cc1c(NC(=O)CSc2nc3ccccc3s2)sc2c1CCCC2`?
D1 ag: inactive; TRHR enhancer: inactive; TRHR ag: inactive; D1 antagonist: inactive; D1 PAM: inactive

How did O=C(NCc1nc(-c2ccccc2)no1)Nc1ccc(F)cc1 do in these assays?
D1 ag: inactive; TRHR enhancer: 40; TRHR ag: inactive; D1 antagonist: inactive; D1 PAM: inactive

How did CC1CCN(c2ncnc3ccccc23)CC1 do in these assays?
D1 ag: inactive; TRHR enhancer: inactive; TRHR ag: inactive; D1 antagonist: -34; D1 PAM: inactive

What do the screens show for `O=C(CSc1ncnc2sc3c(c12)CCCC3)c1ccccc1`?
D1 ag: inactive; TRHR enhancer: inactive; TRHR ag: inactive; D1 antagonist: inactive; D1 PAM: inactive

Results for C/C(=N/NC(=O)c1ccco1)c1ccc(Br)s1 ?
D1 ag: inactive; TRHR enhancer: inactive; TRHR ag: inactive; D1 antagonist: -31.3; D1 PAM: inactive

What do the screens show for `C=CCc1ccccc1OCC(O)CN1CCN(Cc2ccc3c(c2)OCO3)CC1` (stereo not drawn)?
D1 ag: inactive; TRHR enhancer: inactive; TRHR ag: inactive; D1 antagonist: -71.3; D1 PAM: inactive

How did COc1ccc(-c2cc(C)no2)cc1S(=O)(=O)Nc1c(C)cc(C)cc1C do in these assays?
D1 ag: inactive; TRHR enhancer: inactive; TRHR ag: inactive; D1 antagonist: inactive; D1 PAM: inactive

Results for COc1ccc(C(CCN2CCN(c3ccccc3)CC2)c2c(O)cc(OC)cc2OC)cc1 (stereo not drawn) ?
D1 ag: inactive; TRHR enhancer: inactive; TRHR ag: inactive; D1 antagonist: -84.4; D1 PAM: inactive

Results for Cc1ccc(N2CCN(C(=O)c3cn(C)c4ccc(S(=O)(=O)N5CCCC5)cc4c3=O)CC2C)cc1 (stereo not drawn) ?
D1 ag: inactive; TRHR enhancer: inactive; TRHR ag: inactive; D1 antagonist: -82.4; D1 PAM: inactive

Bioassay records: PubChem BioAssay, National Center for Advancing Translational Sciences (NCATS)
